This is an account of results in PubChem BioAssay (Tox21).

Structures are written as SMILES. Inconclusive results are not listed. Unmarked numbers belong to inactive results. The source made the active and inactive calls. Calls come from the whole dose curve.
% is set by controls: 0 for no effect and ±100 for the full control effect.

This assay is described as follows: qHTS assay for small molecule disruptors of the mitochondrial membrane potential - cell viability (AID 720634).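 Note: human HepG2 liver cancer cells; nearly all actives have a fitted effect of over 20% in size.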 To be noted: HepG2 viability, ATP luminescence (CellTiter-Glo), 1 h; series mostly up to 83.2 µM; activity change, negative = cytotoxicity: at the top concentration. An excerpt: U.S. Tox21 Program National Center for Advancing Translational Sciences [NCATS] NIH Chemical Genomics Center [NCGC] U.S. Environmental Protection Agency [EPA] National Institutes of Environmental Health Sciences [NIEHS] National Toxicology Program [NTP] U.S. Food and Drug Administration [FDA] Tox21 Assay Overview: Mitochondrial membrane potential (MMP), one of the parameters for mitochondrial function, is generated by mitochondrial electron transport chain that creates an electrochemical gradient by a series of redox reactions. This gradient drives the synthesis of ATP, a crucial molecule for various cellular processes. Measuring MMP in living cells is commonly used to assess the effect of chemicals on mitochondrial function; decreases in MMP can be detected using lipophilic cationic fluorescent dyes. […] The dye accumulates in the mitochondria of healthy cells as aggregates, with red fluorescence. The mitochondrial potential decreases and the dye could not accumulate in the mitochondria and remains in the cytoplasm in monomers, with green fluorescence. In addition to the mitochondrial potential assay, these cells were also used to test the cytotoxicity by determining the cell viability in the culture based on the quantitation of ATP present. The cytotoxicity was measured in the same assay well of MMP assay.
Tox21 Assay Protocol Summary: 2,000 HepG2 cells in 5 uL/well were dispensed into black, clear-bottom 1536-well plates using a Multidrop Combi (Thermo Scientific) dispenser. The assay plates were incubated for an overnight at 37 C to allow cells to attach to the wells, followed by the transfer of 23 nL compound or DMSO vehicle by a pin tool (Kalypsys). The plates were incubated for 1 hr at 37 C and 5% CO2, followed by the addition of 5 uL of 2X m-MPI dye into each well using Flying Reagent Dispenser (Aurora Discovery) and then CellTiter-Glo reagent was added at 4 uL/well and incubated 30 min at room temperature. Then luminescence intensity was quantified on a ViewLux CCD-based plate reader.
In the case of `O=C(O)c1c(Cl)ccc2cc(Cl)cnc12`, the “activity change, negative = cytotoxicity” value was 9.82%.

`NNCc1ccccc1`: the “activity change, negative = cytotoxicity” value is -21.3% [at 95.3 µM].

As for `N[C@@H]1C[C@H]1c1ccccc1`, the “activity change, negative = cytotoxicity” value is -4.23%.

Take `[P]#[In]`: the “activity change, negative = cytotoxicity” value is 18.5%.

Turning to `CCN[C@H](C)Cc1cccc(C(F)(F)F)c1`, the “activity change, negative = cytotoxicity” value is 6.83%.

With `CCOC(=O)CC(SP(=S)(OC)OC)C(=O)OCC` (stereo not given), the “activity change, negative = cytotoxicity” value was -1.37%.

As for `O=C(O)C(F)(F)C(F)(F)C(F)(F)C(F)(F)C(F)(F)C(F)(F)F`, the “activity change, negative = cytotoxicity” value was 5.49%.

Regarding `CCOC1Oc2ccc(OS(C)(=O)=O)cc2C1(C)C` (stereo not given), the “activity change, negative = cytotoxicity” value was -6.39%.

As for `N=C(N)[Se]`, the “activity change, negative = cytotoxicity” value was -2.04% [at 95.3 µM].

In the case of `O=C(Cl)/C=C/C(=O)Cl`, the “activity change, negative = cytotoxicity” value is 9.06% [at 95.3 µM].

On to `CCN(CCO)CCn1c(Cc2ccccc2)nc2c1c(=O)n(C)c(=O)n2C`, for which the “activity change, negative = cytotoxicity” value is -5.27%.

As to `CCCCS(=O)(=O)Cl`, the “activity change, negative = cytotoxicity” value is 10.3%.

As for `NCCOS(=O)(=O)O`, the “activity change, negative = cytotoxicity” value was 10.8%.

Take `ClCCCCl`: the “activity change, negative = cytotoxicity” value was 8.72% [at 95.3 µM].

`N#CN=C1SCCN1Cc1ccc(Cl)nc1`: the “activity change, negative = cytotoxicity” value is 7.66%.

Take `CNC(=O)O/N=C(/CSC)C(C)(C)C`: the “activity change, negative = cytotoxicity” value was -10.1%.

As for `CC(Cc1ccccc1)NCCn1cnc2c1c(=O)n(C)c(=O)n2C` (stereo not given), the “activity change, negative = cytotoxicity” value is -1.85%.

For `C[N+]1(C)CCCCC1`, the “activity change, negative = cytotoxicity” value was 8.38%.

Consider `CN=CNc1ccc(C)cc1C`, for which the “activity change, negative = cytotoxicity” value is 12.1%.

With `CCC1(CC)C(=O)C=CNC1=O`, the “activity change, negative = cytotoxicity” value is 0.622%.

With `CCC(=O)OC1(c2ccccc2)CCN(C)CC1`, the “activity change, negative = cytotoxicity” value was -2.15% [at 95.3 µM].

`CC(C)N(Cc1ccccc1)C(=O)C(C)(C)C`: the “activity change, negative = cytotoxicity” value is -12.5%.

`CCOP(=S)(OCC)SCCl`: the “activity change, negative = cytotoxicity” value is -12.8%.

For the molecule `BrCC1CO1` (stereo not given), the “activity change, negative = cytotoxicity” value was 13.4% [at 95.3 µM].

As for `CCOc1cc(OP(=S)(OC)OC)nc(CC)n1`, the “activity change, negative = cytotoxicity” value was -9.6%.

For `ClC(Cl)(Cl)Cl`, the Potency entry was “inactive”.

Take `CC(Cl)(Cl)Cl`: the “activity change, negative = cytotoxicity” value is 7.61%.

Turning to `CCCOC(=O)Cc1ccc(OCC(=O)N(CC)CC)c(OC)c1`, the “activity change, negative = cytotoxicity” value was -21.6%.

Take `O=C(O)CBr`: the “activity change, negative = cytotoxicity” value was 10.3%.

Regarding `C#CCOC(=O)/C=C(C)/C=C/CC(C)CCCC(C)C` (stereo not given), the “activity change, negative = cytotoxicity” value is -10.5%.

In the case of `Nc1c(Cl)c(F)nc(OCC(=O)O)c1Cl`, the “activity change, negative = cytotoxicity” value was 16.6%.

Consider `CCN(CC)CCOC(=O)C(O)(c1ccccc1)c1ccccc1`, for which the “activity change, negative = cytotoxicity” value was -10.2%.

For the molecule `C[C@H](CN1CCOCC1)C(C(=O)N1CCCC1)(c1ccccc1)c1ccccc1`, the “activity change, negative = cytotoxicity” value is -1.93% [at 95.3 µM].

For the molecule `CCNc1nc(NCC)nc(SC)n1`, the “activity change, negative = cytotoxicity” value was 11.8%.

Consider `COC(=O)[C@@H](N)CCCN/C(N)=N/[N+](=O)[O-]`, for which the “activity change, negative = cytotoxicity” value was 11.5%.

In the case of `NNC(N)=O`, the “activity change, negative = cytotoxicity” value is 7.72% [at 95.3 µM].

Consider `Cc1cc(OC(=O)N(C)C)nn1C(=O)N(C)C`, for which the “activity change, negative = cytotoxicity” value was 1.27%.

In the case of `C=CC(=O)OCCN(C)C`, the “activity change, negative = cytotoxicity” value was -5.66%.

Turning to `COc1cc(CC(C)N)cc(OC)c1OC` (stereo not given), the “activity change, negative = cytotoxicity” value is -6.73% [at 95.3 µM].

Consider `CN(C)C(=O)Oc1cc(OC(=O)N(C)C)cc(C(O)CNC(C)(C)C)c1` (stereo not given), for which the “activity change, negative = cytotoxicity” value was 15.5% [at 39.1 µM].
